In PubChem BioAssay AID440 (NMMLSC, 2006):
Among all 24,000 compounds or so, about 180 (0.75%) were called active. No stated cut-off is given here; in the data, active means inhibition above about 30%; inconclusive means no clear call, values can overlap the other calls; inactive means below that. For the sample, actives were picked, then their nearest neighbours and some compounds at random.

target: fMet-Leu-Phe receptor (Homo sapiens) (UniProt P21462); assay: human FPR ligands by binding competition, primary screen, cell-based, FPRL1 counter-screen, flow cytometry (AID 440); conditions: FPR-expressing cells, fluorescent ligand binding, active compounds read high, concentration not given here;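 further: 0% = buffer wells and 100% = receptor blocker peptide wells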
Sequence (P21462 whole entry, looked up): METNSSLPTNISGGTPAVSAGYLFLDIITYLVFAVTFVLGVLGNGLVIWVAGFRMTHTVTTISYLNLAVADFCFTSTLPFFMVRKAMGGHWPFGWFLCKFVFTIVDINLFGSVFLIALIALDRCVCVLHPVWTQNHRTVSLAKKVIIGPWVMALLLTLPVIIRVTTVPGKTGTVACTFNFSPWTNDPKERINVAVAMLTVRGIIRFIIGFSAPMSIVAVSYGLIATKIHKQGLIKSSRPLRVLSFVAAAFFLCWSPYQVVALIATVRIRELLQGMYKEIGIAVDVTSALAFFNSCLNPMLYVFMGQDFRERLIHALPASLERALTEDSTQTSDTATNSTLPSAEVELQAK

Row | SMILES | inhibition
1 | COc1ccc(-c2ccc(Nc3ccc(S(=O)(=O)N4CCCC4)cc3)nn2)cc1OC | -6.4% (inactive)
2 | Clc1ccc(Cc2nn3c(-c4ccncc4)nnc3s2)cc1 | 46.7% (active)
3 | C=CCn1c(SCC(=O)NC23CC4CC(CC(C4)C2)C3)nc(O)cc1=O | 3.3% (inactive)
4 | COc1ccccc1Cn1c(=S)[nH]c2cc(C(=O)N3CCN(C)CC3)ccc2c1=O | -4% (inactive)
5 | COc1ccc(/C(O)=C2/C(=O)C(=O)N(CC3CCCO3)C2c2ccc(OC)c(OC)c2)cc1 (stereo not given) | 0.3% (inactive)
6 | COc1ccc(/C(O)=C2\C(=O)C(=O)N(Cc3ccco3)C2c2ccc(OC)cc2OC)cc1 (stereo not given) | 38% (active)
7 | Cn1cccc1Cc1nnc(SCC(=O)NCc2ccc3c(c2)OCO3)n1CCc1ccccc1 | 4.8% (inactive)
8 | CCOC(=O)CSc1nc2c(c(=O)n(C)c(=O)n2C)n1Cc1ccccc1F | 4.7% (inactive)
9 | CCCCCCn1c(CN2CCCCC2)nc2c1c(=O)n(C)c(=O)n2C | -5.5% (inactive)
10 | Fc1ccc2nc(Nc3nc4c(s3)CCCC4)sc2c1 | -14.3% (inactive)
11 | CC1=C(C)CC2C(=O)N(c3cccc4ccccc34)C(=O)C2C1 (stereo not given) | -2.3% (inactive)
12 | Cc1ccc(NC(=O)CN(C)S(=O)(=O)c2cnc[nH]2)cc1C | -11.5% (inactive)
13 | O=C(CN1CCN(S(=O)(=O)c2ccc(F)cc2)CC1)Nc1ccccc1F | 5.7% (inactive)
14 | CC(C)OC(=O)c1cc(NC(=O)C2C3CCC(O3)C2C(=O)O)cc(C(=O)OC(C)C)c1 (stereo not given) | 39.8% (active)
15 | O=C(O)[C@@H]1CCCN1c1ncnc2sc3c(c12)CCC3 | 8.1% (inactive)
16 | CC1Cc2cc(/C(O)=C3\C(=O)C(=O)N(CCN4CCOCC4)C3c3ccccc3F)ccc2O1 (stereo not given) | 18.6% (inactive)
17 | Cc1cccc(N2C(=O)SC(N(CC(=O)O)c3cccc(C)c3)C2=O)c1 (stereo not given) | 76.8% (active)
18 | CCCOC(=O)Nc1sc2c(c1C(=O)OCC)CCC2 | -12.7% (inactive)
19 | O=C(O)CC(c1ccccc1)n1cnnn1 (stereo not given) | -4.6% (inactive)
20 | CN(C)CCCNC(=O)c1ccc2[nH]c3ccccc3c2c1 | 3.7% (inactive)

Row | SMILES | inhibition
21 | CC(C)COC(=O)C1C2C=CC3(CN(C(C)c4ccc(Br)cc4)C(=O)C13)O2 (stereo not given) | -6.6% (inactive)
22 | Cc1cccc(-n2nc3c(c2NC(=O)c2ccc(Br)o2)CSC3)c1C | 6.4% (inactive)
23 | S=C1SCN(CCN2CCOCC2)CN1Cc1ccccc1 | -1.1% (inactive)
24 | CCOC(=O)N1CCN(C(=O)c2cc3c(-c4ccc(Cl)cc4)nn(C)c3s2)CC1 | 8.5% (inactive)
25 | O=C(NCCCN1CCN(C2CCCCC2)CC1)Nc1ccccc1C(F)(F)F | 1.3% (inactive)
26 | CCOC(=O)c1c(C)c(C(=O)NCCc2ccc(S(N)(=O)=O)cc2)c(C)n1CC | -11.9% (inactive)
27 | CN1CCN(CCCNC(=O)c2cc3c(=O)oc4ccccc4c3s2)CC1 | -0.9% (inactive)
28 | CCN(CC)CCNC(=O)Cn1cnc2sc(C)c(S(=O)(=O)N3CCOCC3)c2c1=O | -9.4% (inactive)
29 | CCn1ncc(C2=NOC(C(=O)N3CCN(c4ccccc4)CC3)C2)c1C (stereo not given) | -5.6% (inactive)
30 | C/C(CC(O)(/C=N/O)c1ccccc1)=N\O (stereo not given) | 7.2% (inactive)
31 | O=C(Nc1cccnc1)c1noc2c1CCCCC2 | -1.9% (inactive)
32 | O=C(O)Cc1ccc(-c2ccccc2)cc1 | 3.8% (inactive)
33 | COc1ccc(CCNC(=O)C2CCN(c3nn4c(=O)cc(C)nc4s3)CC2)cc1OC | -2.7% (inactive)
34 | CCN(Cc1ccccc1)C(=O)CSc1nc(C)cc2c1C(=O)OC2 | 2% (inactive)
35 | CCOC(=O)c1ccn(-c2nc(-c3ccco3)cc(C(F)(F)F)n2)n1 | 5.4% (inactive)
36 | O=C(CN1C(=O)COc2ccccc21)Nc1ccc(F)cc1 | 4.3% (inactive)
37 | CSc1ccc(NC(=O)N2CC(C)OC(C)C2)cc1 (stereo not given) | -6.4% (inactive)
38 | O=C(NCCc1ccc(Cl)cc1)C1CC(=O)N(C2CCCCC2)C1 (stereo not given) | -0.9% (inactive)
39 | CCC(C(=O)Nc1ncccn1)(C(F)(F)F)C(F)(F)F | -1.6% (inactive)
40 | O=C(CN1CCN(c2ncc(C(F)(F)F)cc2Cl)CC1)Nc1ccc2c(c1)OCO2 | -4.3% (inactive)

Row | SMILES | inhibition
41 | Cn1cccc1C1(C(F)(F)F)NCCNC1=O (stereo not given) | 1.7% (inactive)
42 | COc1ccccc1C(=O)N1CCN=C1SCc1cccnc1 | 0.1% (inactive)
43 | CCOC(=O)c1ccc(-n2c(C)nc3c(cnn3-c3ccccc3C)c2=O)cc1 | -9.5% (inactive)
44 | O=C(Nc1ccc(Cl)cn1)Nc1cccs1 | -2.2% (inactive)
45 | Cc1nc(C)c(C(=O)Nc2ccc(C)c(F)c2)o1 | -4.6% (inactive)
46 | Cn1c(=O)cc(OCCCC(=O)N2CCN(c3ccccn3)CC2)c2ccccc21 | -0.8% (inactive)
47 | O=C(C1=C(O)C(=O)N(Cc2ccccc2)C1c1cccnc1)c1ccco1 (stereo not given) | 36% (active)
48 | CN1CCCC(OC(=O)COc2ccc(Br)cc2)C1 (stereo not given) | -3% (inactive)
49 | COC(=O)c1ccc(CSc2ccccc2C)o1 | 0.5% (inactive)
50 | O=c1c(-c2ccc3c(c2)OCCO3)c(C(F)(F)F)oc2cc(O)cc(O)c12 | -6.7% (inactive)
51 | O=C1CCC(Cc2ccccc2)N1 (stereo not given) | 1.5% (inactive)
52 | CCOC(=O)c1nnn(-c2nc(OC)nc(N(C)C)n2)c1-c1ccccc1 | -0.2% (inactive)
53 | CCOC(=O)c1cc2cc(-c3c(C(=O)OCC)oc4cc(O)cc(O)c4c3=O)ccc2o1 | -2.3% (inactive)
54 | Cc1ccc(C)c(S(=O)(=O)n2cnc3ccccc32)c1 | -0.2% (inactive)
55 | COc1cc(C2C(C#N)=C(C)NC3=C2C(=O)CC(C)(C)C3)ccc1O (stereo not given) | 4.9% (inactive)
56 | CCC1Oc2ccc(Cl)cc2N(CC(=O)O)C1=O (stereo not given) | 4.3% (inactive)
57 | Cn1c(=O)n(C)c2cc(CNc3ccc(N4CCOCC4)c(C(=O)O)c3)ccc21 | 0.5% (inactive)
58 | CCOc1ccc(/C(O)=C2/C(=O)C(=O)N(Cc3cccnc3)C2c2ccc(N(C)C)cc2)c(C)c1 (stereo not given) | 27.7% (inactive)
59 | CCOC(=O)c1sc(=S)n2c1[nH]c(=O)c1ccc(C(=O)OC)cc12 | 35.8% (active)
60 | O=C(Nc1nccs1)C1CCCN1S(=O)(=O)c1cccc2cccnc12 (stereo not given) | -4.6% (inactive)
